High-throughput results: PubChem, National Center for Advancing Translational Sciences (NCATS)
G9a inh: blocks human histone lysine methyltransferase G9a. Q96KQ7. G9a H3K9 monomethylation, AlphaScreen, 2 h. Potency, µM (top dose mostly 102 µM), for the others: at the top dose activity, negative = inhibition, actives largely listed as inhibitors. 350,000 tested, 8.8% active; note: % is set by controls: 0 for no effect and ±100 for the full control effect; nearly all actives have a fitted effect of over 75% in size
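Enzyme 20 nM + cpd, 15 min RT; add b-H3K9 pep 500 nM / SAM 20 uM; 2 h RT; anti-H3K9me1 Ab 0.5 ug/mL + SA donor / anti-rabbit acceptor beads 20 ug/mL each, 10 min; AlphaScreen read.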
Sfp inh: blocks B. subtilis Sfp PPTase activity. AID 1490. Biochemical Sfp PPTase activity, qHTS. Q9F4F7. Potency, µM, for the others: largest response in the series, negative = inhibition, hits mostly inhibitors. 310,000 tested, 3.5% active;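 note: the enzyme is Sfp with the accession as filed and its product quenches rhodamine fluorescence; 0% = enzyme reaction without inhibitor and -100% = no enzyme wells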
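Buffer: 50 mM Hepes-Na pH 7.6, 10 mM MgCl2, 0.01% Nonidet P-40, 0.01% BSA. Enzyme 15 nM, pre-exposed to compound 15 min; substrates then added and fluorescence change tracked over 30 min.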
JMJD2A Tudor: blocks the human JMJD2A Tudor domain; O75164; AlphaScreen JMJD2A-Tudor / H3K4me3 peptide binding; Potency, µM (titrated, usually from 114 µM), without a hit: top-dose activity change, negative = inhibition, actives largely listed as inhibitors; 390,000 tested, 4.4% active; note: % is set by controls: 0 for no effect and ±100 for the full control effect; nearly all actives have a fitted effect of over 50% in size
Target sequence (O75164 whole entry, looked up, the tested form may be a part): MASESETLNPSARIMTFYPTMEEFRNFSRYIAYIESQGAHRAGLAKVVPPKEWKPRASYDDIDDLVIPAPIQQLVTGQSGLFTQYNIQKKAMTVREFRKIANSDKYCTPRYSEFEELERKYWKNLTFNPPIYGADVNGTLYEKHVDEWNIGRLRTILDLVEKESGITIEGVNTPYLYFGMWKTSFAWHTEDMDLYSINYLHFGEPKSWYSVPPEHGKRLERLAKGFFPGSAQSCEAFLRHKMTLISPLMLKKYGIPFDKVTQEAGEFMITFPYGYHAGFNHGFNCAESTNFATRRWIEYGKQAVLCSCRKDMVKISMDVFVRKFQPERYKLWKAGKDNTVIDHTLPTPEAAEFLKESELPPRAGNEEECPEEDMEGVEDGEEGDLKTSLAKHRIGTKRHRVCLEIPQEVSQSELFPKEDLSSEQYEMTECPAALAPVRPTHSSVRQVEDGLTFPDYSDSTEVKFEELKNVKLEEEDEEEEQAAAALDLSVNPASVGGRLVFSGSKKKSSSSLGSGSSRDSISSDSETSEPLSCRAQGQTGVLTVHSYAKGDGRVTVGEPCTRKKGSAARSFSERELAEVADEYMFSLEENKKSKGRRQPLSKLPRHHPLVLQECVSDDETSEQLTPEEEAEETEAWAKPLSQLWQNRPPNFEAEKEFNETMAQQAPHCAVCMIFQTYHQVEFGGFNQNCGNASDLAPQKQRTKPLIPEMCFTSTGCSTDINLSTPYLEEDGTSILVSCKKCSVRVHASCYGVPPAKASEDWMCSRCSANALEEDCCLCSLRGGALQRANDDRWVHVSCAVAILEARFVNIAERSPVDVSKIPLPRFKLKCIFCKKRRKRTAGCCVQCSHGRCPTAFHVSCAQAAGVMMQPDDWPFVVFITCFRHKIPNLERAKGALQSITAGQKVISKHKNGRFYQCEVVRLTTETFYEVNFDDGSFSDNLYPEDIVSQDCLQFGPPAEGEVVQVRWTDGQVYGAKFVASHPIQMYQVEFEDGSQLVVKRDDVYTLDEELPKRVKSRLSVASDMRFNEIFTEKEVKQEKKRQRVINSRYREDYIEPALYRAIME
HP1b chromo inh: HP1-beta chromodomain-methylated histone interaction inhibition | P83916 | AlphaScreen HP1-beta / biotin-H3K9me3 peptide binding | Potency, µM (titrated, usually from 114 µM), inactives show at the top dose activity change, negative = inhibition, hits mostly inhibitors | 390,000 tested, 0.56% active; note: nearly all actives have a fitted effect of over 70% in size
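AlphaScreen: HP1-beta (50 nM) preformed 30 min with biotin-H3(1-18)K9me3 peptide (50 nM) in PBS pH 7.4, 0.01% Tween-20. Compound added for 30 min at RT, then streptavidin donor/nickel chelate acceptor beads (10 ug/mL) for 30 min.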
L3MBTL1 inh: inhibitors of human L3MBTL1 | Q9Y468 | AlphaScreen L3MBTL1–H3K9me1 peptide binding | Potency, µM (titrated, usually from 57.1 µM), inactives show at the top dose activity, negative = inhibition, most hits filed as inhibitors | 230,000 tested, 0.66% active | AID 485360; note: % is set by controls: 0 for no effect and ±100 for the full control effect; nearly all actives have a fitted effect of over 60% in size
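L3MBTL1 (50 nM) pre-complexed 30 min with biotinylated H3(1-15)K9me1 peptide (75 nM), then compounds added for 30 min at room temperature; AlphaScreen streptavidin donor/nickel chelate acceptor beads (10 ug/mL final) read after 30 min dark incubation.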
BAZ2B inh: blocks human BAZ2B. AlphaScreen BAZ2B-H3K14Ac peptide displacement. Potency, µM (series often up to 114 µM), without a hit: at the highest dose activity change, negative = inhibition, actives largely listed as inhibitors. 360,000 tested, 4.4% active; note: % is set by controls: 0 for no effect and ±100 for the full control effect; nearly all actives have a fitted effect of over 60% in size
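Complex of BAZ2B and biotin-H3K14Ac (50 nM apiece) forms over 30 min at RT, then faces library compounds up to 110 uM for another 30 min; AlphaScreen beads added, 20 min dark incubation, luminescence read.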
* marks the source's active call; other numbers are inactive results; u = inconclusive; x = not tested or not shown; [ ] = dose if it differs, or a comment. Sampled rows, rich in hits. Any-hit rate of the full collection: about 12%. Calls come from the whole dose curve; as a rule, active = well fitted curve in the direction sought with a large enough effect; inconclusive = small, poorly fitted or top-dose-only effect, or another doubt; inactive = no such curve, though single readings can be large; an effect the other way counts as inactive or inconclusive. Potency is the fitted concentration of half-maximal effect.

SMILES | G9a inh | Sfp inh | JMJD2A Tudor | HP1b chromo inh | L3MBTL1 inh | BAZ2B inh
Cc1nc(C)c(-c2ccc(SCc3cccc(F)c3)nn2)s1 | 25% | -21% | -3% | 42% | x | 7%[57.1 µM]
O=C(CN1C(=O)c2ccccc2Sc2ncccc21)Nc1cccc(C(F)(F)F)c1 | -31%[59 µM] | x | -19% | 2% | x | -16%
COc1ccc(C(C)(C)C)cc1NC(=O)C1C2C=CC(C2)C1C(=O)O (stereo unspecified) | 50µM* | -26% | -13% | 17% | -1% | -35%
O=C(NC1(C(=O)NC2CCCCC2)CCCCC1)c1ccccn1 | u | 14% | -15% | -5% | x | u
CCNc1nc(NCC)n2c(SCC(=O)Nc3ccc(OC(F)F)cc3)nnc2n1 | -15%[59 µM] | x | -14% | -1% | u | -9%
Cc1ccc(C(=O)N2CC(=O)Nc3ccc(F)cc3C2c2ccccc2)cc1 (stereo unspecified) | u | 5% | -16% | -1% | x | -12%
Cc1nc2c(-c3ccccc3)c(C)nn2c(C)c1CCC(=O)NCc1ccc(Cl)cc1 | 8%[59 µM] | x | 15% | 38% | x | 0%
CC(=O)N1CCN(c2ccc(NC(=O)c3ccc(Cl)cc3)cc2)CC1 | 17%[59 µM] | 23% | -14% | 49% | 1% | -7%
O=C(c1ccc(COc2ccc3c(c2)CCC3)o1)N1CCN(c2ccccc2)CC1 | x | x | u | -15% | x | x
CO[C@H]1C=CO[C@@]2(C)Oc3c(C)c(O)c4c(O)c(c5c(c4c3C2=O)NC2(CCN(CC(C)C)CC2)N=5)=NC(=O)C(C)=CC=C[C@H](C)[C@H](O)[C@@H](C)[C@@H](O)[C@@H](C)[C@H](OC(C)=O)[C@@H]1C | u | 9% | x | x | x | 40µM*
COCCN=c1scc(-c2cccs2)n1/N=C(\C)c1ccco1 | 32µM* | -1% | 50µM* | u | u | 10µM*
CC(=O)N1c2nc(C(C)C)nn2C2(CCCCC2)[C@@H]2CCCC[C@@H]21 | -8%[59 µM] | x | 0% | 37% | x | -29%
CCOC(=O)N1CCC(NC(=O)c2cccs2)CC1 | -1% | 6% | -9% | 15% | -9% | -10%
Cc1ccc(C([O-])=C(C(=S)NCc2ccccc2)[n+]2cccc(CO)c2)cc1[N+](=O)[O-] | x | x | u | -16% | x | x
CCOc1ccc(-c2nnc(NC(=O)Cc3cc(OC)c(OC)c(OC)c3)o2)cc1 | -9%[2.33 µM] | -6% | 28µM* | 36% | x | 22µM*
CCCCCC(=O)NC(=S)NC1C2CC3CC(C2)CC1C3 (stereo unspecified) | 45µM* | -21% | 0% | 56% | 11% | -4%
O=C1COc2ccc(C(=O)COC(=O)COc3ccccc3[N+](=O)[O-])cc2N1 | u | -18% | -6% | 5% | -4% | -15%
COc1ccc(C(=O)c2ccc(N3CCOCC3)cc2)c(OC)c1 | 25µM* | 0% | -17% | -2% | -10% | -9%
Cc1ccc(S(=O)(=O)n2nc(C)c(S(=O)(=O)N3CCCCCC3)c2C)cc1C | 0%[59 µM] | x | -28% | -1%[57 µM] | x | -3%
CCOc1ccc(Nc2nc(N)c([N+](=O)[O-])c(N3CCN(C)CC3)n2)cc1 | 79µM* | 12% | -25% | 16% | x | u
CC(C)=CCCC1(C)C=Cc2c(c(C)cc3c2[nH]c2ccccc23)O1 (stereo unspecified) | x | 19% | x | x | x | x
COc1ccc(N2CCN(Cc3nc4c(c(=O)[nH]c(=O)n4C)n3Cc3ccccc3C)CC2)cc1 | 28µM* | x | -4% | 19% | x | -23%
O=C1c2ccccc2C(=O)C1c1ccnc2ccccc12 | -12%[59 µM] | 15% | 79µM* | 79% | 5% | 3%
Cc1ccc(NC2=C(Cl)C(=O)c3ccccc3C2=O)cc1 | 79µM* | 16% | u | -20% | -6% | u
CC(C)C(CCNC(=O)CC(Cc1ccccc1)c1ccco1)c1ccco1 (stereo unspecified) | -26%[0.501 µM] | -27% | u | 0% | -22% | 50µM*
SMILES | G9a inh | Sfp inh | JMJD2A Tudor | HP1b chromo inh | L3MBTL1 inh | BAZ2B inh
CCc1nnc(NS(=O)(=O)c2ccc(NC(=S)NC(=O)/C=C/c3ccc([N+](=O)[O-])cc3)cc2)s1 | 35µM* | 7% | 3% | 42% | x | u
CCC(=C(c1ccc(OC)cc1)c1ccc(OC)cc1)c1cn(CC(O)CN2CCN(C)CC2)c2ccccc12 (stereo unspecified) | 40µM* | 50µM* | 28µM* | 50µM* | x | 45µM*
C=CCOc1ccccc1CN1CCC(CO)(CCOc2ccccc2)CC1 | 7% | 1% | -14% | 42% | 1% | -1%
Cc1cccc(NC(=O)N2CCC(CN3CCCCCC3)CC2)c1C | u | x | -25% | 12% | x | -2%
Cc1ccc2nc(C)/c(=N\O)c(C)nc2c1 | 14%[0.501 µM] | -2% | -9% | 5% | 3% | -7%
COc1ccc(-c2nn(-c3ccccc3)cc2/C=N/N=C(N)N)cc1OC | u | 50µM* | u | -12% | 1% | u
CCC(=O)N1CCc2cc(Br)cc(S(=O)(=O)CCC(=O)N3CCN(c4ccccc4F)CC3)c21 | -3%[59 µM] | x | -25% | -7% | x | -6%
CCc1ccc(C(=O)N/N=C/c2ccc(Cl)cc2Cl)nc1 | 37%[59 µM] | -15% | x | x | 7% | 7%
Cc1ccc(C(=O)Nc2nc3ccccc3[nH]2)cc1 | -10% | 16% | -16% | 7% | x | 3%
COc1cc(C)ccc1OCCOc1cc(C)ccc1Cl | u | -26% | -27%[11.4 µM] | 31% | u | u
COc1ccc(CNC(=O)c2ccc(CSc3nc4ccncc4n3Cc3ccccc3F)cc2)cc1 | -7%[59 µM] | x | -21% | 0% | x | -11%
CCCCOc1ccc(S(=O)(=O)n2nc(C)c(S(=O)(=O)N3CCC(C)CC3)c2C)cc1 | -2%[59 µM] | x | 1% | 26%[57 µM] | x | 5%
COc1ccc(C(CCNCc2ccc(N(C)C)cc2)c2ccccc2OC)cc1 (stereo unspecified) | 14µM* | -6% | 25µM* | 50µM* | x | 10µM*
CCOC(=O)CSC1=NC(=O)/C(=C\c2ccc(Cl)cc2)S1 | 35µM* | u | u | 14% | -13% | -33%
O=C1CC(c2ccc(O)c(O)c2)Oc2cc(O)cc(O)c21 (stereo unspecified) | -44%[2.33 µM] | -22% | 79µM* | -4% | x | -11%
Cc1cccc(NC(=O)c2cccc3c2-c2ccccc2C3=O)n1 | u | 11% | -12% | 9% | -9%[11.4 µM] | -25%
O=C(NCCS(=O)(=O)N1CCN(c2ccccc2F)CC1)c1ccccc1C(F)(F)F | 14%[59 µM] | x | -22% | 18%[57 µM] | x | -2%
CCCCCCCC(=O)OC(CN1CCCCC1)CN1CCCC1=O (stereo unspecified) | 11µM* | 8% | -3% | 9% | x | 0%
CCS(=O)(=O)N1CCc2cc(C(=O)Nc3ccc(Br)cc3F)ccc21 | -4%[59 µM] | x | u | 10% | x | u
CC(NC(=O)/C(C#N)=C/c1ccc([N+](=O)[O-])o1)c1ccccc1 (stereo unspecified) | 45µM* | -18% | u | -16% | x | u
CCOc1ccc(S(=O)(=O)N2CCN(c3nc(-c4ccccc4)nc4ccccc34)CC2)cc1OCC | x | x | -23% | 26% | x | x
O=C(O)/C=C/C(=O)Nc1ccccc1-c1ccccc1 | 18%[0.501 µM] | 32µM* | -13% | 52% | 1% | -22%[57.1 µM]
